# Measurements: PubChem BioAssay (NCATS)
# Values without a mark were called inactive. Results filed as inconclusive are left out. Where a call stands in place of a potency, no number is given. Calls of active or inactive are those of the source. Unless noted, calls come from the whole dose curve; as a rule, active = well fitted curve in the direction sought with a large enough effect; inconclusive = small, poorly fitted or top-dose-only effect, or another doubt; inactive = no such curve, though single readings can be large; an effect the other way counts as inactive or inconclusive.
# Legend:
# [1] = target: Cytochrome P450 1A2 (Homo sapiens) (UniProt P05177); assay: p450-cyp1a2 (AID 410; calls by dose curve; note: potency is the fitted concentration of half-maximal effect)
# In short: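 Luminescent readout of luciferin formed from Luciferin-ME by human CYP1A2; data normalized against complete inhibition by 57 uM furafylline. Enzyme 20nM, substrate 100uM at Km, 100mM KPO4 buffer, 60 min reaction at room temperature.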
# [2] = target: Glucocorticoid receptor (Homo sapiens) (UniProt P04150); assay: GR-EFC Redistribution (AID 451; calls by dose curve; note: potency is the fitted concentration of half-maximal effect); conditions: CHO-K1 GR-EFC translocation, beta-gal luminescence, 2 h
# In short: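 Translocation of GR-ED fusion to nuclear EA restores b-gal, read by luminescence after 1 h room-temperature detection. Engineered CHO-K1 biosensor cells, 1,000/well, exposed 2 h at 37 C to titrations up to 46 uM final.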
# [3] = target: Cytochrome P450 2D6 (Homo sapiens) (UniProt P10635); assay: qHTS Assay for Inhibitors and Substrates of Cytochrome P450 2D6 (AID 891); note: potency is the fitted concentration of half-maximal effect; nearly all actives have a fitted effect of over 60% in size
# In short: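 Human CYP2D6 (5 nM) with 30 uM Luciferin-ME EGE (at Km) in 100 mM KPO4, compound preincubated 10 min, then NADPH regeneration system for 60 min at room temperature. Luciferin read by luminescence; normalized to 1.43 uM quinidine.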
# [4] = target: DNA dC->dU-editing enzyme APOBEC-3G (Homo sapiens) (UniProt Q9HC16); assay: qHTS for inhibitors of Vif-A3G interactions: Validation (AID 588379)
# In short: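 HeLa cells stably expressing Vif and A3G-eYFP, 700 cells/well, incubated overnight at 37 deg C, then exposed to compound overnight at 37 deg C. Inhibition of Vif-mediated degradation read as increased yellow fluorescence (Ex 488/Em 500-530) by laser-scanning cytometry.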
# [5] = tested on: Zika virus NS2B-NS3 protease; assay: Primary screen GU AMC qHTS for Zika virus inhibitors (AID 1347154); note: nearly all actives have a fitted effect of over 70% in size
# In short: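 Fluorogenic AMC-substrate cleavage by noncovalent NS2B-NS3 protease complex (25 nM, pH 8.0 Tris buffer with Tween 20) followed for 15 minutes at room temperature (~20% conversion). Percent inhibition from ex340/em450 signal change, fitted by 4-parameter Hill equation.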
# [6] = target: Calcium and integrin-binding protein 1 (Homo sapiens) (UniProt Q99828); assay: Primary qHTS for Identification of Calcium Integrin Binding Protein 1 (CIB1) Competitor (AID 1508620);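 note: GST tagged CIB1 binding a fluorescein labelled alphaIIb integrin peptide tracer; top concentration of the series differs between compounds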
# In short: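 CIB1-GST (1 uM final) and compound incubated 15 min at room temperature before adding FITC-alphaIIb peptide tracer (100 nM final). Competition for binding read by fluorescence polarization (ex 480, em 540) after another 15 min at room temperature.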
# [7] = Primary qHTS for small molecule stabilizers of the endoplasmic reticulum resident proteome: Secreted ER Calcium Modulated Protein (SERCaMP) assay (AID 1508630)
# In short: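 GLuc-SERCaMP-expressing SH-SY5Y cells, pretreated 16 h with compound, are challenged with thapsigargin to empty ER calcium stores; after 4 h, coelenterazine is added directly to the medium and luminescence is imaged.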
# Chain of Cytochrome P450 2D6 (Homo sapiens) (P10635 whole entry, looked up): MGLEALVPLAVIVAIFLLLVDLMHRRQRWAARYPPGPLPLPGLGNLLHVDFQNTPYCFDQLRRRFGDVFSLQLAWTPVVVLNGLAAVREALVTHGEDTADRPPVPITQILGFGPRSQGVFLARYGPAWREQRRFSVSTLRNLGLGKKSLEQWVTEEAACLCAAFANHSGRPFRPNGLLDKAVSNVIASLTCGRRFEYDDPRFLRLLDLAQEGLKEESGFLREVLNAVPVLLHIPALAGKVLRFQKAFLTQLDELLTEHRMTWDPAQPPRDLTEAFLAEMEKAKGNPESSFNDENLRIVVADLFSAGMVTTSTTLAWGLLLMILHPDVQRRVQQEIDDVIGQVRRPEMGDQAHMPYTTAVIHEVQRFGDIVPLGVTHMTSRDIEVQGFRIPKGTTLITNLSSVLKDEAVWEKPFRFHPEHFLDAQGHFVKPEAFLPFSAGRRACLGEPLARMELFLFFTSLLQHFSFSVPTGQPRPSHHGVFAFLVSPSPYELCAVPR
# Chain of Calcium and integrin-binding protein 1 (Homo sapiens) (Q99828 whole entry, looked up): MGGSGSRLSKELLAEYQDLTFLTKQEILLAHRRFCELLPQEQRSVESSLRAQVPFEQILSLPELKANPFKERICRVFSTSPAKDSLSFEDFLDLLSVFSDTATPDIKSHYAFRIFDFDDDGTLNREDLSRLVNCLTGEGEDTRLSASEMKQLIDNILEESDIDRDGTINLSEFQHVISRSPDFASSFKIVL
# Chain of Glucocorticoid receptor (Homo sapiens) (P04150 whole entry, looked up, the tested form may be a part): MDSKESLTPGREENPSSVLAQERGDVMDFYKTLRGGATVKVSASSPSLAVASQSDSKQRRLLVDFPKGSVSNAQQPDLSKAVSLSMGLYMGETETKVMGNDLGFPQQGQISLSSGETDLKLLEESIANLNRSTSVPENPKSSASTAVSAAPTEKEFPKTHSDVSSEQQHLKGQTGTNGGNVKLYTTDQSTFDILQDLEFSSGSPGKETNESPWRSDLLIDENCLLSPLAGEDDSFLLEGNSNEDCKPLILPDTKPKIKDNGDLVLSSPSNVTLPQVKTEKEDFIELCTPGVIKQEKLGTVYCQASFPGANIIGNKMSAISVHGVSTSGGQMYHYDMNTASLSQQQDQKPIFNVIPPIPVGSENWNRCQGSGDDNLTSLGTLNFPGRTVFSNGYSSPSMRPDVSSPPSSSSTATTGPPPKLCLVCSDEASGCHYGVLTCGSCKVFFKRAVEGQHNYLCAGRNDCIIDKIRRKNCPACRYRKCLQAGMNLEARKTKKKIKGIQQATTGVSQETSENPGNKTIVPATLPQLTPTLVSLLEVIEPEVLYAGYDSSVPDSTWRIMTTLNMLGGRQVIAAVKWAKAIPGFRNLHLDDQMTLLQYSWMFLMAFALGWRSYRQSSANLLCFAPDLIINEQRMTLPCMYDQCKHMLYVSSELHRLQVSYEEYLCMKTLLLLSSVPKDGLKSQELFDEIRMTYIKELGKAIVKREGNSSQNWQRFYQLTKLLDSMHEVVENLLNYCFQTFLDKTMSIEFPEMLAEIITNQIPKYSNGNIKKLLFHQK
# Chain of Cytochrome P450 1A2 (Homo sapiens) (P05177 whole entry, looked up): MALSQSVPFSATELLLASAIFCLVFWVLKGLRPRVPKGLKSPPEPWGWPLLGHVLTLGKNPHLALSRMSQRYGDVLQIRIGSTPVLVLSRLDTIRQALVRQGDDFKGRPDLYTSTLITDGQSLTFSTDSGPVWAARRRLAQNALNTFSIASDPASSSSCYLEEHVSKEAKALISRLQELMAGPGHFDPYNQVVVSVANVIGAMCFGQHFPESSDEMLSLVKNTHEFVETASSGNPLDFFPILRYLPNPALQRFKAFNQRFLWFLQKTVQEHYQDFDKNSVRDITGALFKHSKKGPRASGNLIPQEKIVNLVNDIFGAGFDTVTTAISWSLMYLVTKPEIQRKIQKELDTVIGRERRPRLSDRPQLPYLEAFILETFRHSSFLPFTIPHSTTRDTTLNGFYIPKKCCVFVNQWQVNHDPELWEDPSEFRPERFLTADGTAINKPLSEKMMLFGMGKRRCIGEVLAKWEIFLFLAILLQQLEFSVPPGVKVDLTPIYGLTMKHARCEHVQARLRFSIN
# Chain of DNA dC->dU-editing enzyme APOBEC-3G (Homo sapiens) (Q9HC16 whole entry, looked up): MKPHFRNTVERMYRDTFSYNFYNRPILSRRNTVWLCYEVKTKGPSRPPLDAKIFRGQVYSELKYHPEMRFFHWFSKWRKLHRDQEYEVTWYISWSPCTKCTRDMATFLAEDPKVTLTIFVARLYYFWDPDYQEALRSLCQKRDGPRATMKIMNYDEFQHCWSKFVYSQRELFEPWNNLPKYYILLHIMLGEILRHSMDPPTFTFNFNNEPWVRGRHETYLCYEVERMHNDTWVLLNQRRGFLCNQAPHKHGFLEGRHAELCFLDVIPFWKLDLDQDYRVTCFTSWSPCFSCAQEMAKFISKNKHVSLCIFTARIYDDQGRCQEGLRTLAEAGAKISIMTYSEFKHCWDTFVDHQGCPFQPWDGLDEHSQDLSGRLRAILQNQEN
compound,measurement,setting,value
COC(=O)c1ccccc1NC(=O)c1ccc(F)cc1,Potency,[1],0.2 µM (active)
same,Potency,[2],> 46 µM
same,Potency,[3],5.01 µM (active)
same,Potency,[4],inactive
same,Potency,[5],inactive
same,outcome,[6],inactive
same,Potency,[7],inactive
